In all, about 320,000 compounds went through this assay and about 2,100 (0.66%) were called active. Not shown: some 53% with an inconclusive outcome. Calls come from the whole dose curve; as a rule, active = well fitted inhibition curve with a large enough effect in the signal ratio, with a control signal flat (not every such curve was filed as active); inconclusive = small, poorly fitted or top-dose-only effect, or effect the other way, or a change in a side signal; inactive = flat fitted curve, though single readings scatter; the % refers to the signal ratio. Shown is part of a subset that was picked to be rich in actives.
Potency is the fitted concentration of half-maximal effect.

This assay is described as follows: qHTS Assay for Lipid Storage Modulators in Drosophila S3 Cells.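 For cell number change: cells counted by Cell Tracker Red CMTPX staining in the red channel.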 For lipid storage change, negative = inhibition: % is set by controls: 0 for no effect and ±100 for the full control effect. To be noted: BODIPY lipid droplet fluorescence, 18-24 h, cells fed with added oleic acid; cell number change: measured here: cell count max response; series mostly up to 46.1 µM; lipid storage change, negative = inhibition: at the top concentration. The essentials:
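Laser-scanning cytometry quantifies lipid droplet accumulation (500–530 nm total intensity; droplet/cell object ratio) in oleic acid-fed (400 uM added) Drosophila S3 cells treated with a concentration series. 20 uM Triacsin C defined 100% inhibition.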
For the compound `O=C(Nc1cccc2ccccc12)c1onc2c1CCCC2`, the result was inactive.
Take `COC(=O)c1c(NC(=O)c2ccco2)sc2c1CCC2`: the “lipid storage change, negative = inhibition” value is 0.361% (inactive) and the cell number change is 3.65%.
For the compound `CN(c1cccc(NC(=O)CN(c2cccc(Cl)c2)S(=O)(=O)c2ccc(Cl)cc2)c1)S(C)(=O)=O`, the “lipid storage change, negative = inhibition” value is -27.1% (inactive) and the cell number change turned out to be -18.4%.
As for `COc1cccc(CNC(=O)c2ccc(C(=O)NCc3cccc(OC)c3)cc2)c1`, the “lipid storage change, negative = inhibition” value is 16.4% (inactive).
For the compound `CC(=O)Nc1ccc(NC(=S)NC(=O)/C=C/c2ccco2)cc1`, the Potency is 4.61 µM (active) and the cell number change was -27.7%.
Regarding `CNc1cccc2c1C(=O)c1ccccc1C2=O`, the Potency is 11.6 µM (active) and the cell number change was -6.63%.
With `Cc1ccc(S(=O)(=O)N(C)C)cc1NS(=O)(=O)c1ccc(Cl)s1`, the Potency is 6.51 µM (active) and the cell number change stood at 0.163%.
As for `COc1ccc(C(=O)NNC(=O)COc2ccc(Cl)cc2)c(OC)c1`, the compound was classed as inactive and the cell number change is 4.95%.
For the compound `O=c1cc(N2CCc3ccccc3C2)[nH]c(=O)n1-c1ccc(Br)cc1`, the compound was classed as inactive.
Turning to `Cc1noc(NS(=O)(=O)c2ccc(NC(=O)CCn3c(=O)oc4ccccc43)cc2)c1C`, the “lipid storage change, negative = inhibition” value was 9.9% (inactive).
For `C/C(=C\C(=S)Nc1ccccc1)Nc1ccccc1`, the “lipid storage change, negative = inhibition” value is 0.0435% (inactive) and the cell number change turned out to be -10.3%.
The corresponding values for `CCOC(=O)Cc1csc(NC(=O)/C=C/c2ccccc2Cl)n1` are 12.2% (inactive) and -1.33%.
As to `Cc1cccc(N2CCN(C(=O)C3(S(=O)(=O)c4ccc(Cl)cc4)CC3)CC2)c1C`, the “lipid storage change, negative = inhibition” value is 8.29% (inactive) and the cell number change is 0.245%.
As for `CC(=O)c1c(C)[nH]c(C(=O)COC(=O)CN(C)S(=O)(=O)c2ccc(Cl)cc2)c1C`, the Potency was 5.8 µM (active).
Regarding `CSc1cc(C)n(-c2ccccc2C)c(=S)c1C(C)=O`, the Potency is 29.1 µM (active) and the cell number change is 16.2%.
On to `CCN1CCCC(OC(=O)Nc2ccccc2)C1` (configuration not stated), for which the outcome was inactive and the cell number change is -14.2%.
Consider `COc1ccc(/C=C/C(=O)c2ccc(Cl)cc2)c(OC)c1`, for which the “lipid storage change, negative = inhibition” value is -3.9% (inactive) and the cell number change was -5.6%.
The corresponding values for `CCCOc1ccc(N2C(=O)CC(NCCc3ccc(S(N)(=O)=O)cc3)C2=O)cc1` (configuration not stated) are 1.73% (inactive) and 11.4%.
For `CCOC(=O)c1cc(C(=O)NN)c(=O)[nH]c1C` the same measures were -8.78% (inactive) and -9.94%.
The corresponding values for `CC1=NN(C(N)=S)C(=O)C1N=Nc1ccccc1C` (configuration not stated) are 2.34% (inactive) and 2.36%.
As for `COc1ccc(N2CCN(C(=O)CCNS(=O)(=O)c3cc(Br)cnc3N)CC2)cc1`, the call was inactive.
Consider `Cc1nn(C(C)C(=O)NC2C(=O)N3C(C(=O)O)=C(CSc4nnnn4C)CSC23)cc1Cl` (configuration not stated), for which the “lipid storage change, negative = inhibition” value was 6.33% (inactive) and the cell number change is -1.98%.
On to `CCC(OC(=O)c1nsc(Cl)c1Cl)C(=O)NCc1cccs1` (configuration not stated), for which the “lipid storage change, negative = inhibition” value was 6.89% (inactive) and the cell number change is 3.99%.
Regarding `O=c1[nH]cnc2sc3c(c12)CCC3`, the “lipid storage change, negative = inhibition” value is -3.12% (inactive) and the cell number change was 25.4%.
Take `COCCN=c1scc(-c2ccc3c(c2)NC(=O)CO3)n1/N=C(\C)c1ccc(O)cc1`: the “lipid storage change, negative = inhibition” value is 2.86% (inactive) and the cell number change is 3.12%.
Consider `COc1ccc(C)cc1S(=O)(=O)N(CC(=O)Nc1cccc([N+](=O)[O-])c1)c1cc(C)cc(C)c1`, for which the call was inactive.
Regarding `CN(C(=O)c1ccc(=O)[nH]c1)C1(C(=O)NC2CCCCC2)CCCCC1`, the “lipid storage change, negative = inhibition” value was -8.5% (inactive) and the cell number change worked out at -13.5%.
On to `COc1ccccc1N(CC(=O)NCC1CCCO1)C(=O)CNS(=O)(=O)c1ccccc1` (configuration not stated), for which the call was inactive.
With `Cc1ccc(NC(=S)N2CCN(Cc3ccccc3)CC2)c(C)c1`, the “lipid storage change, negative = inhibition” value was 12.5% (inactive) and the cell number change came to 7.65%.
On to `CCN=C1SC(C(=O)Nc2cccc(C)c2)CC(=O)N1CC` (configuration not stated), for which the “lipid storage change, negative = inhibition” value was 3.18% (inactive) and the cell number change amounted to -13.5%.
`CCNC(=S)N1CCc2cc(OC)c(OC)cc2C1COc1ccccc1OC` (configuration not stated): the Potency was 11.6 µM (active) and the cell number change was -25.8%.
With `CNC(=O)/C(C#N)=C/c1c(N2CCCCCC2)nc2ccccn2c1=O`, the “lipid storage change, negative = inhibition” value is 8.81% (inactive) and the cell number change is 0.926%.
Consider `Cn1c(=O)n(C)c2cc(CN3C(=O)OC(C)(C)C3(C)O)ccc21` (configuration not stated), for which the call was inactive.
Regarding `COC(=O)C1=C(C)N=C2SC(C#N)=C(N)N2C1c1ccc(OC)cc1` (configuration not stated), the Potency is 11.6 µM (active) and the cell number change was -10.8%.
With `C[C@H](NC(=O)[C@H]1N2C(=O)c3ccccc3C2SC1(C)C)C(=O)N1CCCCC1` (some centres not stated), the Potency is 23.1 µM (active) and the cell number change was -4.2%.
Consider `COc1ccccc1NC(=O)Nc1cccc(NC(C)=O)c1`, for which the “lipid storage change, negative = inhibition” value was -4.12% (inactive) and the cell number change was -3.02%.
In the case of `CC(=O)Nc1ccc(S(=O)(=O)n2cnc3ccccc32)cc1`, the compound was classed as inactive and the cell number change is 13.3%.
Consider `CC(C)(C)c1ccc(C(=O)NCC(=O)N2CCCCCC2)cc1`, for which the outcome was inactive and the cell number change was 5.65%.
For `O=C(CCC(=O)N1CCCC1)Nc1nnc(C(F)(F)F)s1`, the “lipid storage change, negative = inhibition” value is 18.1% (inactive) and the cell number change is 11.1%.
Turning to `COc1ccc(-c2cc(CNC(=O)CN3CCN(C)CC3)on2)cc1`, the Potency is 4.11 µM (active) and the cell number change was found to be -114%.
Regarding `CCCNC(=O)C1CCN(S(=O)(=O)c2ccc3nc4c(c(C(=O)O)c3c2)CCCCC4)CC1`, the “lipid storage change, negative = inhibition” value is 18.1% (inactive) and the cell number change is 4.41%.
The corresponding values for `COc1nc(OC)nc(N2CCC(C(=O)Nc3cccc4ccccc34)CC2)n1` are 14.5% (inactive) and -0.422%.
`CCC(=O)Nc1nn(C)c2nc3c(C)cccc3cc12`: the call was inactive and the cell number change amounted to -9.14%.
For `O=C(Cc1cccc(NC(=O)C2CCN(C(=O)CCc3ccccc3)CC2)c1)Nc1cccc(C(=O)N2CCCC2)c1` the same measures were “inactive” and -25.9%.
Consider `OCCC1CN(Cc2ccncc2)CCN1C1CCCC1` (configuration not stated), for which the “lipid storage change, negative = inhibition” value was -2.02% (inactive) and the cell number change was -1.79%.
With `COC(=O)[C@H](CCSC)NC(=O)Nc1cc(C)ccc1C`, the compound was classed as inactive.
In the case of `Cc1ccc(C(=O)N/C(=C\c2cccs2)C(=O)NCc2cccnc2)cc1`, the “lipid storage change, negative = inhibition” value was 15.8% (inactive) and the cell number change was 10.4%.
As to `O=C(NCc1ccccc1)C(c1ccccc1)N(C(=O)c1csnn1)C1CC1` (configuration not stated), the “lipid storage change, negative = inhibition” value was -16.2% (inactive) and the cell number change came out at 0.427%.
The corresponding values for `CN(C)C(=O)c1cc(C(=O)c2c(F)cccc2F)c[nH]1` are -0.223% (inactive) and -8.76%.
On to `Cc1nc2cc(C(=O)OCC(=O)Nc3cccc(Cl)c3)ccc2n1-c1ccccc1`, for which the “lipid storage change, negative = inhibition” value is 9.16% (inactive) and the cell number change turned out to be 16.2%.
Turning to `Cc1cccc(NC(=O)c2ccc(-c3ccccc3[N+](=O)[O-])o2)c1`, the “lipid storage change, negative = inhibition” value is 3.52% (inactive) and the cell number change is 15.3%.
